Whole data set: some 33,000 sequences, median “normalized occupancy” near 0.075, cut for the highest 2% near 0.095. Only a selection was taken, and the highest values are over-represented in it overall.

The target in this experiment is MaxL homodimer (Homo sapiens, UniProt P61244 1-160). As to the kind of experiment: universal protein-binding microarray (PBM); PBS-based mixture, 10 nM His-tagged protein dimer, 2% milk, 200 ng/uL BSA, 50 ng/uL salmon testes DNA, 0.02% TX-100; detection with Alexa 488 anti-His antibody;; high values mean tight binding. The note with it: protein: recombinant; tags: C-terminal His-tag (pET21a); chain copies: 2; dsDNA, one strand shown. The procedure, abridged: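 His-tagged protein dimer at 10 nM was incubated on Agilent 4 x 44 K arrays with the 'all 10-mer' universal design. Bound protein was tagged with 10 ng/μL fluorophore-conjugated anti-His antibody, and arrays were scanned on a GenePix 4400A. Binding occupancy for each 8-mer is its fluorescence intensity normalised to the highest-ranked 8-mer's intensity.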
Sequence of MaxL homodimer (P61244 whole entry): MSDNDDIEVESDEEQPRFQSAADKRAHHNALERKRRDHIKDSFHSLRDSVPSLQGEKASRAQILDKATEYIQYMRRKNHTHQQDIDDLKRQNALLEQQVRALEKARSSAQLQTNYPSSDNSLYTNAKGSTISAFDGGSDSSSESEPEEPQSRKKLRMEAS
For the sequence ATAATGCC, the binding signal is 0.0813 normalized occupancy.

With CGGGTGAC, the binding signal was 0.0779 normalized occupancy.

Regarding CATCACGG, the binding signal is 0.0829 normalized occupancy.

For the sequence ACATATGC, the binding signal came to 0.0976 normalized occupancy.

Turning to GCATAAAA, the binding signal came out at 0.0781 normalized occupancy.

Turning to CAGCATCC, the binding signal came out at 0.0746 normalized occupancy.

In the case of AGCATGGC, the binding signal worked out at 0.102 normalized occupancy.

TACGGGCA: the binding signal worked out at 0.0723 normalized occupancy.

Consider CTTCGTGC, for which the binding signal stood at 0.0757 normalized occupancy.

Consider CTATATGC, for which the binding signal came out at 0.0831 normalized occupancy.

For GAGTCAGC, the binding signal turned out to be 0.0763 normalized occupancy.

Consider AAATAAAA, for which the binding signal turned out to be 0.079 normalized occupancy.

For the sequence TCACACGA, the binding signal came to 0.0859 normalized occupancy.

For AACATGTG, the binding signal was 0.184 normalized occupancy.

ATGTTTGG: the binding signal is 0.0806 normalized occupancy.

AGGCATGA: the binding signal is 0.091 normalized occupancy.

Regarding AGTGCACA, the binding signal was 0.0838 normalized occupancy.

As to ACGTGAGA, the binding signal was 0.0981 normalized occupancy.

Consider ACTGCCCC, for which the binding signal was determined as 0.0751 normalized occupancy.

Regarding AGCTCCAT, the binding signal was found to be 0.0804 normalized occupancy.

In the case of CATATGAC, the binding signal was 0.0954 normalized occupancy.

As to ATTGGAAC, the binding signal stood at 0.076 normalized occupancy.

Regarding CCCATGGG, the binding signal stood at 0.0962 normalized occupancy.

For GATCACGC, the binding signal amounted to 0.0977 normalized occupancy.

TCGTGTAA: the binding signal was 0.0836 normalized occupancy.

Regarding AGCATGTC, the binding signal worked out at 0.1 normalized occupancy.

On to CTCAAATA, for which the binding signal was determined as 0.0761 normalized occupancy.

For AGCATGAG, the binding signal came out at 0.102 normalized occupancy.

In the case of GACCACGC, the binding signal was determined as 0.129 normalized occupancy.

With ACATGGAA, the binding signal came to 0.0918 normalized occupancy.

Turning to ACCTGGCT, the binding signal turned out to be 0.0765 normalized occupancy.

For the sequence CATTATTA, the binding signal came out at 0.0832 normalized occupancy.

Take GAGTGATA: the binding signal came to 0.0802 normalized occupancy.

Turning to CACATGTC, the binding signal was determined as 0.159 normalized occupancy.

CTAGCACA: the binding signal is 0.0827 normalized occupancy.

For GACGCGGC, the binding signal is 0.0758 normalized occupancy.

In the case of CAGGTGTC, the binding signal is 0.0839 normalized occupancy.

Take CAGCCGCA: the binding signal is 0.0718 normalized occupancy.

For the sequence GTACGCTA, the binding signal came out at 0.0796 normalized occupancy.

In the case of CACGAGCG, the binding signal was 0.082 normalized occupancy.

Regarding AGAGGCGA, the binding signal was determined as 0.0756 normalized occupancy.

For the sequence CATGCGAC, the binding signal amounted to 0.109 normalized occupancy.

Take ACAACACA: the binding signal turned out to be 0.0849 normalized occupancy.

On to AACGTTAC, for which the binding signal worked out at 0.0772 normalized occupancy.

On to CATGCACC, for which the binding signal was determined as 0.0986 normalized occupancy.

Regarding GACATTTA, the binding signal turned out to be 0.0853 normalized occupancy.

As for TACACGTA, the binding signal was 0.083 normalized occupancy.

For the sequence ACAACTGT, the binding signal came out at 0.0734 normalized occupancy.

Turning to ACATGTCA, the binding signal came out at 0.0911 normalized occupancy.

For CAAGGGGC, the binding signal was 0.0772 normalized occupancy.

With ATCGTGGA, the binding signal was 0.084 normalized occupancy.

As to CGATGCTC, the binding signal is 0.0773 normalized occupancy.

Consider TCACGTGA, for which the binding signal was 0.19 normalized occupancy.

For the sequence ACCCCGTA, the binding signal turned out to be 0.0818 normalized occupancy.

On to CGTGCGCC, for which the binding signal was 0.0922 normalized occupancy.

On to TACGTTGA, for which the binding signal worked out at 0.082 normalized occupancy.

Turning to TTAATGAA, the binding signal stood at 0.0772 normalized occupancy.

As to TGCGTGAA, the binding signal was determined as 0.0808 normalized occupancy.

As to AGGTGGTC, the binding signal worked out at 0.0855 normalized occupancy.

AAACGCCT: the binding signal stood at 0.073 normalized occupancy.

With ACGTGAAG, the binding signal came to 0.1 normalized occupancy.

In the case of AACATCCA, the binding signal was found to be 0.0849 normalized occupancy.

On to ACAATGTG, for which the binding signal turned out to be 0.0995 normalized occupancy.

Turning to AGCCTCTC, the binding signal was found to be 0.0729 normalized occupancy.

With GTATGTTA, the binding signal stood at 0.0849 normalized occupancy.

As for ACATAGCA, the binding signal is 0.0807 normalized occupancy.

Regarding AGGCGTCA, the binding signal was determined as 0.0742 normalized occupancy.

With GCGCATGA, the binding signal was 0.0897 normalized occupancy.

For AGTGCATA, the binding signal worked out at 0.0847 normalized occupancy.

Turning to ACACGATC, the binding signal is 0.0822 normalized occupancy.

In the case of ATGCATGC, the binding signal came out at 0.126 normalized occupancy.

With CTGAATAC, the binding signal was 0.0791 normalized occupancy.

Take CAGTACTA: the binding signal is 0.0775 normalized occupancy.

On to CCAATGCG, for which the binding signal came to 0.0793 normalized occupancy.

Consider ACAACATA, for which the binding signal turned out to be 0.0833 normalized occupancy.

As to TCTAGCCA, the binding signal was determined as 0.0723 normalized occupancy.

As for CATGGCAG, the binding signal stood at 0.0887 normalized occupancy.

As for GAAGGTGC, the binding signal worked out at 0.0733 normalized occupancy.

Regarding ACGTGTTG, the binding signal is 0.109 normalized occupancy.

For CGATGCCC, the binding signal came to 0.0786 normalized occupancy.

For the sequence CACGCATC, the binding signal was determined as 0.0962 normalized occupancy.

For the sequence AGCGCGTG, the binding signal was 0.117 normalized occupancy.

Consider AGGTGCAC, for which the binding signal stood at 0.0767 normalized occupancy.

AAATTGCA: the binding signal worked out at 0.0733 normalized occupancy.

For ACATCCCG, the binding signal was 0.0795 normalized occupancy.

With GCACGTGC, the binding signal was determined as 0.834 normalized occupancy.

For CGAAGGTA, the binding signal was 0.0721 normalized occupancy.

On to AGAACAAT, for which the binding signal was 0.0787 normalized occupancy.

In the case of GAATGTAC, the binding signal came to 0.0769 normalized occupancy.

Consider AAACATCC, for which the binding signal is 0.0762 normalized occupancy.

Consider CACGCCCA, for which the binding signal turned out to be 0.0892 normalized occupancy.

On to AATAACAA, for which the binding signal was found to be 0.0746 normalized occupancy.

Turning to TCTCCAAA, the binding signal was 0.0803 normalized occupancy.

As to GCATGCCA, the binding signal amounted to 0.108 normalized occupancy.

As to CCCGTAAA, the binding signal turned out to be 0.0752 normalized occupancy.

Take CATGCAGA: the binding signal is 0.0959 normalized occupancy.

For the sequence TCGACAGA, the binding signal was 0.0736 normalized occupancy.

As to CTGGTTAC, the binding signal was found to be 0.0749 normalized occupancy.

Source of the values: article PMC4242493, “Sequence specificity incompletely defines the genome-wide occupancy of Myc”.
